Measured values reported in PubChem BioAssay (NCATS).
Records with an inconclusive call do not appear. Unmarked numbers belong to inactive results. Active and inactive are the calls of the source. The call rests on the fitted dose curve; in most records, active means well fitted curve in the direction sought with a large enough effect; inconclusive means small, poorly fitted or top-dose-only effect, or another doubt; inactive means no such curve, though single readings can be large; an effect the other way counts as inactive or inconclusive.

test system: Zika virus NS2B-NS3 protease (linked construct); assay: 384 well plate NINDS Rhodamine confirmatory qHTS for Zika virus inhibitors (AID 1347164); conditions: rhodamine-110 peptide substrate fluorescence; series mostly up to 100 µM; activity change, negative = inhibition: at the top concentration;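 further: fluorescence from protease cleavage of Ac-LKRR-rhodamine 110 substrate; nearly all actives have a fitted effect of over 65% in size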; further: potency means the concentration at half of the fitted maximal effect;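 on activity change, negative = inhibition: top concentration of the series differs between compounds; plate controls were no-inhibitor control for no effect and no-enzyme control for full effect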
In short: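 Enzyme (final 5/30/60 nM) + cpd (DMSO), ~15 min; add Ac-LKRR-Rd 10 microM final; 25 min RT, dark; FI ex 485/em 538; normalized to no-enzyme, no-inhibitor ctrls; aprotinin intraplate ctrl.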

In the case of CC(=O)c1c(O)c(C)c(O)c(Cc2c(O)c3c(c(C(=O)/C=C/c4ccccc4)c2O)OC(C)(C)C=C3)c1O, the Potency is reported as 31.6 µM (active).
C[C@@]1(C(=O)O)CC[C@]2(C)CC[C@]3(C)C4=CC(=O)c5cc(O)c(O)cc5[C@]4(C)CC[C@@]3(C)[C@@H]2C1 was tested, and the Potency was 1.12 µM (active).

In the case of CCCCCOc1cc2c(cc1-c1cc(/C=C/C(=O)O)ccc1O)C(C)(C)CCC2(C)C, the “activity change, negative = inhibition” value is reported as -552%.

target: Lysine-specific demethylase 5B (Homo sapiens) (UniProt Q9UGL1); assay: Optimization screen for KDM5B Histone Demethylases FDH coupled qHTS against the LOPAC library (AID 1347166); conditions: KDM5B demethylation, FDH-coupled NADH fluorescence (FDH is formaldehyde dehydrogenase); series mostly up to 57.5 µM; activity, negative = inhibition: at the top concentration; further: 0% is about no effect
In short: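 KDM5BDeltaAP (200nM final) preincubated 10 min with compound, then 12.5uM H3K4Me3, 25uM a-ketoglutarate, ascorbate, Fe(II), NAD+ and FDH added; 50mM HEPES pH 7.5, 0.01% Tween-20. NADH fluorescence (340/450 nm) change over 30 min, room temperature.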

Chain of Lysine-specific demethylase 5B (Homo sapiens) (Q9UGL1 whole entry, looked up): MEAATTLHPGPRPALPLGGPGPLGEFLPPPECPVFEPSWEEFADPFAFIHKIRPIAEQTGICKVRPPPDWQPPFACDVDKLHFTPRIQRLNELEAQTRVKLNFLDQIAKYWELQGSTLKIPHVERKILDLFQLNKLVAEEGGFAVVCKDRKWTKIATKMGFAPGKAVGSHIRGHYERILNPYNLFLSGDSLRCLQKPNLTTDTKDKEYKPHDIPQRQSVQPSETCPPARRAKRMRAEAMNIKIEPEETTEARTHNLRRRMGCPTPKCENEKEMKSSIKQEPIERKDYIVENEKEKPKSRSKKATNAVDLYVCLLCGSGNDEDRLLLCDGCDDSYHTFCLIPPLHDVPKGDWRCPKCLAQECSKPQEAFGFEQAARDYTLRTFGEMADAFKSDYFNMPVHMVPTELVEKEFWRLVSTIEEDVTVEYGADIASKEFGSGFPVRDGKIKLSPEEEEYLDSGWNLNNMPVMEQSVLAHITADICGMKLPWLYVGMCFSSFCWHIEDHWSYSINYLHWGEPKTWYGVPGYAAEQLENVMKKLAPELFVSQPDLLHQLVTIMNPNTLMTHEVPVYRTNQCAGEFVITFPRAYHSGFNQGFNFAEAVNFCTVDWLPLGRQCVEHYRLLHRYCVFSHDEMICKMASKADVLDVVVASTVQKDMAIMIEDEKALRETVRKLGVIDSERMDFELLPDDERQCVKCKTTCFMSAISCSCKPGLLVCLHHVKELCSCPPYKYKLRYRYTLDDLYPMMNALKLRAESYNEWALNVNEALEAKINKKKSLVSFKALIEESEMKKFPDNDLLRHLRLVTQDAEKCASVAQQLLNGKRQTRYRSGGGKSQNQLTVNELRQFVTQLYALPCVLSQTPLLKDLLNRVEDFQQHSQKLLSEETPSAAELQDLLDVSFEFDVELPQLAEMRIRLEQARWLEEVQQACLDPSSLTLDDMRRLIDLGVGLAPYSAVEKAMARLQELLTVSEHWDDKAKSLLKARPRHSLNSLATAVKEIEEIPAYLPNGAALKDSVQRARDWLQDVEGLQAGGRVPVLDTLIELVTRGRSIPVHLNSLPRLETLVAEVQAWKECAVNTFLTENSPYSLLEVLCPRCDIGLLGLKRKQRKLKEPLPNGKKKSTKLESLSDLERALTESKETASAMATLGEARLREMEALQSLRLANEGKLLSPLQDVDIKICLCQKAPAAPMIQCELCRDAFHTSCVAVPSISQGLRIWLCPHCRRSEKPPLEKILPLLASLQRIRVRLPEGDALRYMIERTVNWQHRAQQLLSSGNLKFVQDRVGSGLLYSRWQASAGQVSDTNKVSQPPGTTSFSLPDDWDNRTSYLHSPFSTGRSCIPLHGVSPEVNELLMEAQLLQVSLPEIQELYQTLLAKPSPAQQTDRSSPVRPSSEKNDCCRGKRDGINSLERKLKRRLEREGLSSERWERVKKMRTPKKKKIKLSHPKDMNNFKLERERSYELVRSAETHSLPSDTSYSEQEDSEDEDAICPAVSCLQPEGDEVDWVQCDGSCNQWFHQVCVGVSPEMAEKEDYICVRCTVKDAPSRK

First: C=CCN1CC[C@]23c4c5ccc(O)c4O[C@@H]2/C(=N/N=C2\CC[C@@]4(O)C6Cc7ccc(O)c8c7[C@@]4(CCN6CC=C)[C@@H]2O8)CC[C@@]3(O)C1C5
Second: C=CCN1CCC23c4c5ccc(O)c4O[C@H]2C(=O)CC[C@@]3(O)C1C5 (stereo not given in full)
The “activity, negative = inhibition” value of the first is lower: -20.9% for the first, 3.75% for the second.

Compared with C/C(O)=C(\C#N)C(=O)Nc1cc(Br)ccc1Br, C[N+](C)(C)CC#CCOC(=O)Nc1cccc(Cl)c1 is lower in “activity, negative = inhibition” value: 2.28% for the first, -8.72% for the second.

First: NC(CCCCCP(=O)(O)O)C(=O)O (stereo not given)
Second: N[C@@H](CCl)C(=O)O
The “activity, negative = inhibition” value of the first is lower: 0.161% for the first, 0.959% for the second.

Going from C[N+]1(C)CCN(c2ccccc2)CC1 to C#CCN[C@H](C)Cc1ccccc1, the “activity, negative = inhibition” value rises from -12.5% to -7.44%.

First: CCNC(=O)[C@H]1O[C@@H](n2cnc3c(N)ncnc32)[C@H](O)[C@@H]1O
Second: CCn1cnc2c(Nc3cccc(Cl)c3)nc(N[C@@H]3CCCC[C@@H]3N)nc21
The “activity, negative = inhibition” value of the first is higher: 0.665% for the first, -10.7% for the second.

First: Oc1ccc2c3c1O[C@H]1c4[nH]c5ccccc5c4C[C@@]4(O)C(C2)N(CC2CC2)CCC314 (stereo not given in full)
Second: Oc1ccc2c3c1O[C@H]1c4oc5ccccc5c4C[C@@]4(O)C(C2)N(CC2CC2)CCC314 (stereo not given in full)
The “activity, negative = inhibition” value of the first is higher: -0.914% for the first, -6.3% for the second.

Going from CCN1C[C@@]2(COC)C3[C@@H](OC)C4[C@@H]1C3([C@@H]1C[C@]3(O)[C@H](OC(=O)c5ccccc5)[C@@H]1[C@]4(OC(C)=O)[C@@H](O)[C@@H]3OC)[C@H](OC)C[C@H]2O to C[N+]1(C)C2CCC1CC(OC(=O)c1c[nH]c3ccccc13)C2 (stereo not given), the “activity, negative = inhibition” value falls from -11.3% to -18.2%.

Going from CC(N)Cc1c[nH]c2ccc(OCc3cccs3)cc12 (stereo not given) to COc1cc(CC(C)N)c(OC)cc1I (stereo not given), the “activity, negative = inhibition” value falls from -4.33% to -8.43%.

First: CP(=O)(O)C1=CCNCC1
Second: CN1CCc2cccc(Cl)c2CC1
The “activity, negative = inhibition” value of the first is lower: -7.18% for the first, -4% for the second.

Compared with N[C@@H](Cn1oc(=O)[nH]c1=O)C(=O)O, Cc1o[nH]c(=O)c1CC(N)C(=O)O (stereo not given) is lower in “activity, negative = inhibition” value: -3.08% for the first, -7.58% for the second.

Going from NCCc1ccc(S(=O)(=O)F)cc1 to NCC(CP(=O)(O)O)c1ccc(Cl)cc1 (stereo not given), the “activity, negative = inhibition” value falls from -3.8% to -5.4%.

Going from C[N+]1(C)CCOC(O)(c2ccc(-c3ccc(C4(O)C[N+](C)(C)CCO4)cc3)cc2)C1 (stereo not given) to Nc1ccc(CCN2CCN(c3cccc(C(F)(F)F)c3)CC2)cc1, the “activity, negative = inhibition” value falls from -3.32% to -16.2%.

Going from CCCCCCC(C)(C)c1ccc([C@@H]2C[C@H](O)CC[C@H]2CCCO)c(O)c1 to CCCN1CCc2cc(O)cc3c2[C@H]1Cc1ccc(O)c(O)c1-3, the “activity, negative = inhibition” value rises from -13.4% to -9.62%.

Compared with NC(=O)c1cc(N2CC2)c([N+](=O)[O-])cc1[N+](=O)[O-], c1ccc2cc(CC3=NCCN3)ccc2c1 is higher in “activity, negative = inhibition” value: -2.23% for the first, -1.86% for the second.

Going from COc1ccc2c(c1)[C@@]13CCCC[C@H]1[C@@H](C2)NCC3 to COc1ccc2c(c1)/C(=C/c1cnc[nH]1)C(=O)N2, the “activity, negative = inhibition” value falls from -7.23% to -9%.

First: CC12NC(Cc3ccccc31)c1ccccc12 (stereo not given)
Second: c1ccc2c(c1)[I+]c1ccccc1-2
The “activity, negative = inhibition” value of the first is higher: -3.5% for the first, -8.65% for the second.
